# Results from PubChem BioAssay (EPA / NIEHS).
# Activity calls are given as the source filed them. Rule for the calls: active = hit-call score of the fitted dose curve at least 0.9, where 1 is the maximum; inactive = score below 0.9.
# Columns and labels:
# [1] = ATG_CRE_CIS: Attagene CIS-FACTORIAL HepG2 Assay for human cAMP Responsive Element (CRE) binding protein 3 (AID 2282926); settings: HepG2 CRE cis-reporter, Attagene multiplexed mRNA; actives raise or lower the signal
# Summary of the method: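 HepG2 cells transiently transfected with a multiplexed reporter library (CRE-driven unit among them) were dosed for 24 h. Reporter mRNA was quantified by RT-PCR, fluorescent labelling, HpaI digestion and capillary electrophoresis, with bidirectional fitting against DMSO baseline.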
# [2] = ATG_DR4_LXR_CIS: Attagene CIS-FACTORIAL HepG2 Assay for human Liver X Receptor (LXR), DR4 submotif (AID 2282929); settings: HepG2 Attagene DR4 cis-reporter, mRNA transcription; actives raise or lower the signal
# Summary of the method: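 Cells were transfected with multiple reporter transcription units, exposed to chemicals for 24 hours, then lysed for RNA. Reporter mRNA induction was measured by RT-PCR with capillary electrophoresis detection and fitted in both directions relative to DMSO.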
# [3] = ATG_AP_2_CIS: Attagene CIS-FACTORIAL HepG2 Assay for human Activator Protein 2 (AP-2) (AID 2282932); settings: HepG2 AP-2 cis-reporter, Attagene transcription factor profiling; actives raise or lower the signal
# Summary of the method: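 HepG2, transient MRTU transfection, cis-regulated reporters; 24 h compound exposure; RNA isolated, RT-PCR, 6-FAM labelling, HpaI digest, CE fluorescence. DMSO = negative control/baseline, bidirectional fit.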
# [4] = ATG_BRE_CIS: Attagene CIS-FACTORIAL HepG2 Assay for human Bone Morphogenetic Protein (BMP) Response Element (BRE) (AID 2282933); settings: HepG2 BMP response element reporter, Attagene transcription factor profiling; actives raise or lower the signal
# Summary of the method: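 Transient MRTU transfection of human HepG2 liver cells; 24 h compound treatment; total RNA isolated, reverse-transcribed, PCR-amplified, 6-FAM labelled, HpaI-cut, capillary electrophoresis. DMSO = negative control/baseline, bidirectional fit.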
# [5] = target: Transcription factor E2F1 (Homo sapiens) (UniProt Q01094); assay: ATG_E2F_CIS: Attagene CIS-FACTORIAL HepG2 Assay for human E2F Transcription Factor 1 (AID 2282935); settings: HepG2 Attagene cis-reporter, E2F reporter RNA transcripts; actives raise or lower the signal
# Transcription factor E2F1 (Homo sapiens), sequence (Q01094 whole entry, looked up): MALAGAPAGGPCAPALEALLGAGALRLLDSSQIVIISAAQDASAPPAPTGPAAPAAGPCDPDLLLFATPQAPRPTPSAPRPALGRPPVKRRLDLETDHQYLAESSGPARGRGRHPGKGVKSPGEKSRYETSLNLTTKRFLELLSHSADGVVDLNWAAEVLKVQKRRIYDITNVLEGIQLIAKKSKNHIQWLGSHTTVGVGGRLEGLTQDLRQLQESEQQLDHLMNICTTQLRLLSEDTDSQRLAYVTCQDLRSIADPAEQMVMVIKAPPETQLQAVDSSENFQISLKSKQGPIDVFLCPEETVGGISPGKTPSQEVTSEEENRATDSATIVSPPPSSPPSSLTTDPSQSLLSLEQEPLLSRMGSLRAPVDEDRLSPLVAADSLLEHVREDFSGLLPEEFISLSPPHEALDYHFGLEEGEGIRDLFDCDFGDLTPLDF
# Summary of the method: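 Cis-element reporter mRNA induction in transiently transfected HepG2, 24 h exposure. Activity fitted in both directions relative to DMSO negative control.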
# [6] = ATG_E_Box_CIS: Attagene CIS-FACTORIAL HepG2 Assay for human Enhancer Box (E-box) (AID 2282936); settings: HepG2 E-box cis-reporter transcription, actives raise or lower the signal
# Summary of the method: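 Cells: HepG2 (human liver), transient MRTU transfection. Exposure 24 h. RNA → oligo(dT) RT → PCR → 6-FAM label → HpaI → CE. Activity fitted both directions relative to DMSO.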
# [7] = ATG_M_19_CIS: Attagene CIS-FACTORIAL HepG2 Assay for M19 Transcription Factor (Internal Marker) (AID 2282939); settings: HepG2 Attagene CIS-FACTORIAL M19 internal marker reporter; actives raise or lower the signal
# Summary of the method: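 Transfect HepG2 with MRTU reporter library → dose chemical, 24 h → isolate total RNA, reverse-transcribe with oligo(dT) → PCR, 6-FAM label, HpaI cut (2 h, 37 C) → capillary electrophoresis. Bidirectional fit vs DMSO.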
# [8] = ATG_Ets_CIS: Attagene CIS-FACTORIAL HepG2 Assay for human Erythroblast Transformation Specific (ETS) (AID 2282941); settings: HepG2 ETS cis-reporter transcription, actives raise or lower the signal
# Summary of the method: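 Human HepG2 hepatoma cells were transiently transfected with promoter-driven reporter constructs and treated for 24 hours. Reporter transcripts were quantified by RT-PCR with fluorescent primer extension; bidirectional curve fitting used DMSO as reference.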
# [9] = target: Hepatocyte nuclear factor 3-beta (Homo sapiens) (UniProt Q9Y261); assay: ATG_FoxA2_CIS: Attagene CIS-FACTORIAL HepG2 Assay for human Forkhead box A2 (FOXA2) (AID 2282942); settings: HepG2 cis-reporter transcription factor activity, 24 h; actives raise or lower the signal
# Hepatocyte nuclear factor 3-beta (Homo sapiens), sequence (Q9Y261 whole entry, looked up): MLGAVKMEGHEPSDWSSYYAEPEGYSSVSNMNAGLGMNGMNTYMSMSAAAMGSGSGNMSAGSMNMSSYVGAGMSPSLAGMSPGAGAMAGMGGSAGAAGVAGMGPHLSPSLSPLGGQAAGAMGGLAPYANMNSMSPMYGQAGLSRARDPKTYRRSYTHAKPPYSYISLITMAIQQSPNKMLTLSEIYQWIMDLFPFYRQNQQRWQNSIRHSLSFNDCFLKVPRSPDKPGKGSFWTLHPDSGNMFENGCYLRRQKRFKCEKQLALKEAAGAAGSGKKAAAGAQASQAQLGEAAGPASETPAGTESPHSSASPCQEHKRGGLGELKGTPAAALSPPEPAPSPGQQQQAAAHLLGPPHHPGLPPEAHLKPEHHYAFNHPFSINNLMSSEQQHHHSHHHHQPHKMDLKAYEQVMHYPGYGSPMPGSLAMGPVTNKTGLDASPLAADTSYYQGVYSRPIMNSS
# Summary of the method: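 Endogenous transcription factor activity was read in HepG2 cells carrying transiently transfected cis-promoter reporter units. After 24 h dosing, reporter mRNA was quantified by RT-PCR and capillary electrophoresis, and values fitted bidirectionally versus DMSO.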
# [10] = ATG_FoxO_CIS: Attagene CIS-FACTORIAL HepG2 Assay for human Forkhead box O (FoxO) (AID 2282943); settings: HepG2 Attagene cis-reporter, FoxO element, mRNA; actives raise or lower the signal
# Summary of the method: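 HepG2, transient MRTU transfection (cis element, endogenous TFs). Dose 24 h. TriZol RNA → oligo(dT) RT → PCR → 6-FAM primer extension → HpaI cut → CE. Gain/loss vs DMSO.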
# [11] = ATG_GATA_CIS: Attagene CIS-FACTORIAL HepG2 Assay for human GATA Binding Protein (AID 2282944); settings: HepG2 GATA cis-element reporter, Attagene multiplex mRNA; actives raise or lower the signal
# Summary of the method: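 Transient MRTU transfection, HepG2, 24 h compound exposure. Total RNA → oligo(dT) RT → PCR → 6-FAM primer extension → HpaI cut → CE. Bidirectional fit vs DMSO.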
# [12] = ATG_M_32_CIS: Attagene CIS-FACTORIAL HepG2 Assay for M32 Transcription Factor (Internal Marker) (AID 2282949); settings: HepG2 Attagene cis-factorial M32 reporter, mRNA; actives raise or lower the signal;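 note: background control marker of the multiplexed CIS panel rather than a real target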
# Summary of the method: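 Fluorescent capillary electrophoresis peaks of HpaI-digested, FAM-labelled RT-PCR reporter products give the signal. Source: transiently transfected human liver HepG2 cells, 24 h after chemical dosing; bidirectional fitting against DMSO.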
# [13] = ATG_PXRE_CIS: Attagene CIS-FACTORIAL HepG2 Assay for human Pregnane X Receptor Element (PXRE) (AID 2282957); settings: HepG2 Attagene CIS-FACTORIAL PXRE reporter, mRNA; actives raise or lower the signal
# Summary of the method: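 HepG2 cells transiently transfected with cis-regulated multiple reporter transcription units; endogenous factor activity measured as reporter mRNA 24 h after dosing. RT-PCR, fluorescent primer extension, HpaI digestion, capillary electrophoresis; bidirectional fit versus DMSO baseline.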
# [14] = ATG_Sox_CIS: Attagene CIS-FACTORIAL HepG2 Assay for human SRY-box transcription factor (SOX) (AID 2282960); settings: HepG2 Attagene cis-factorial SOX reporter, mRNA; actives raise or lower the signal
# Summary of the method: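 Transient MRTU transfection of HepG2; 24 h compound incubation; TriZol RNA, oligo(dT) RT, PCR, 6-FAM primer extension, HpaI cut, CE. Bidirectional fit, DMSO = baseline.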
# [15] = target: Transcription factor Sp1 (Homo sapiens) (UniProt P08047); assay: ATG_Sp1_CIS: Attagene CIS-FACTORIAL HepG2 Assay for human Specificity Protein 1 (Sp1) (AID 2282961); settings: HepG2 Sp1 cis-reporter transcription, actives raise or lower the signal
# Transcription factor Sp1 (Homo sapiens), sequence (P08047 whole entry, looked up): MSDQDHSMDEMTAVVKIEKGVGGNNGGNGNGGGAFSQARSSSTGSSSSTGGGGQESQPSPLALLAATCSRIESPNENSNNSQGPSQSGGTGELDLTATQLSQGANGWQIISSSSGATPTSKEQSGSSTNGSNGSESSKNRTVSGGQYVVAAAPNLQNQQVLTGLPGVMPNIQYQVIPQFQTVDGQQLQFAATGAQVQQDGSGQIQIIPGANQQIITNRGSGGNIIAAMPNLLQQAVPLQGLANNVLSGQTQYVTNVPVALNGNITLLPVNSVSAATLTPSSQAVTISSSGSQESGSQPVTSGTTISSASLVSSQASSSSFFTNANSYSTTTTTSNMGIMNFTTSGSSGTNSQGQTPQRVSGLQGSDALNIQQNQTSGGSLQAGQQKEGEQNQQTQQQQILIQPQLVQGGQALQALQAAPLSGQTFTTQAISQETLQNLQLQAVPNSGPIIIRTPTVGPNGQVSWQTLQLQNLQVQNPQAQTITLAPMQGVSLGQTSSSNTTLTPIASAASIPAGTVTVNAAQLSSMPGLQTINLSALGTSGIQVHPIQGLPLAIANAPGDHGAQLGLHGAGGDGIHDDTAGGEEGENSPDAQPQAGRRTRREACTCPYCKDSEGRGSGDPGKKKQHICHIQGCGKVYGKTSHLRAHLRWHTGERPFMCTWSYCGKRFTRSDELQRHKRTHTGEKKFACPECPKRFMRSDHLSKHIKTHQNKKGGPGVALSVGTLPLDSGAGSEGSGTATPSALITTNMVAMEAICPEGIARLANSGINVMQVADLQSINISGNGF
# Summary of the method: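 Endogenous Sp1 activity was gauged in human liver HepG2 cells bearing transfected reporter units under a cis-regulating promoter. After 24 h dosing, reporter mRNA was quantified by RT-PCR with capillary electrophoresis, and activity fitted bidirectionally versus DMSO.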
# [16] = ATG_SREBP_CIS: Attagene CIS-FACTORIAL HepG2 Assay for human Sterol Regulatory Element Binding (SREBP) (AID 2282962); settings: HepG2 Attagene cis-factorial SREBP reporter, mRNA; actives raise or lower the signal
# Summary of the method: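 mRNA induction of transfected cis-promoter reporters in HepG2 cells, 24 h post-dose. Detection: RT-PCR with 6-FAM-labelled products, HpaI digest, capillary electrophoresis. DMSO served as negative control and baseline.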
# [17] = target: Signal transducer and activator of transcription 3 (Homo sapiens) (UniProt P40763); assay: ATG_STAT3_CIS: Attagene CIS-FACTORIAL HepG2 Assay for human Signal Transducer and Activator of Transcription 3 (STAT3) (AID 2282963); settings: HepG2, Attagene cis-factorial STAT3 reporter transcription; actives raise or lower the signal
# Signal transducer and activator of transcription 3 (Homo sapiens), sequence (P40763 whole entry, looked up): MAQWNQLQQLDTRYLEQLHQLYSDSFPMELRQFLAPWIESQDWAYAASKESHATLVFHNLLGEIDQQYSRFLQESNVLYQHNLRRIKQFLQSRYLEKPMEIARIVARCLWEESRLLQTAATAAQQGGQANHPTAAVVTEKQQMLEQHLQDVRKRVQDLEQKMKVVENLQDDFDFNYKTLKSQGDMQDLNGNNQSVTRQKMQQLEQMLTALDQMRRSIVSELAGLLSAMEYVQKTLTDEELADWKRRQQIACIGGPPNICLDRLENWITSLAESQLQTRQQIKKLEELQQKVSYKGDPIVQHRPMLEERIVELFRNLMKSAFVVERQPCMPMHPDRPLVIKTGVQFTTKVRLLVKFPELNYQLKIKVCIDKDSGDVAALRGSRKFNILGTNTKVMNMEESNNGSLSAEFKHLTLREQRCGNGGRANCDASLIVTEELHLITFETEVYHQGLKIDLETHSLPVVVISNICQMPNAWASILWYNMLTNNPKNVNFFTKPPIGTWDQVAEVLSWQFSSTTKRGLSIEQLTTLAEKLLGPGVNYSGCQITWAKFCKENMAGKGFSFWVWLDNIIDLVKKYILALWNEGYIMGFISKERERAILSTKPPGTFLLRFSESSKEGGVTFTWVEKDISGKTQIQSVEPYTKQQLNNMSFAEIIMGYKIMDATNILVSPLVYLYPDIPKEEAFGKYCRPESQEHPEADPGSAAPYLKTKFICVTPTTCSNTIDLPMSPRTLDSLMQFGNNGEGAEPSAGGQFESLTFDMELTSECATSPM
# Summary of the method: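 Endogenous STAT3-responsive cis-element activity was read in transiently transfected HepG2 cells after 24 h treatment. Reporter transcripts were quantified via RT-PCR and capillary electrophoresis, with DMSO as negative control and bidirectional curve fitting.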
# [18] = ATG_TA_CIS: Attagene CIS-FACTORIAL HepG2 Assay for human TA Basal Promoter (AID 2282964); settings: HepG2 Attagene CIS-factorial TA basal promoter reporter; actives raise or lower the signal
# Summary of the method: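 Read-out: fluorescent reporter-transcript fragments resolved by capillary electrophoresis after RT-PCR and HpaI digestion. Source: HepG2 cells carrying transiently transfected multi-reporter cis constructs, treated 24 h. Endpoint fitted bidirectionally relative to DMSO.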
# [19] = ATG_TCF_b_cat_CIS: Attagene CIS-FACTORIAL HepG2 Assay for human T-Cell-Factor with beta-catenin (TCF/b-cat) (AID 2282965); settings: HepG2 TCF/beta-catenin cis-reporter transcription, actives raise or lower the signal
# Summary of the method: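 Endogenous transcription factor activity is captured through cis-promoter reporter constructs transiently introduced into human HepG2 liver cells. Induced reporter mRNA is measured after 24 h and fitted bidirectionally relative to DMSO.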
# [20] = ATG_TGFb_CIS: Attagene CIS-FACTORIAL HepG2 Assay for human Transforming Growth Factor (TGF) (AID 2282967); settings: HepG2 Attagene CIS TGFb reporter, mRNA transcription; actives raise or lower the signal
# Summary of the method: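 Transient MRTU transfection of HepG2 (FuGene 6). Dose 24 h. TriZol RNA, oligo(dT) RT, PCR, 6-FAM primer extension, HpaI cut, CE. Bidirectional fit, DMSO = baseline.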
smiles,measurement,setting,value
C=CC(=O)OCCCCOC(=O)C=C,outcome,[1],inactive
same,AC50,[2],52.4 µM (active)
same,outcome,[3],inactive
same,outcome,[4],inactive
same,outcome,[5],inactive
same,AC50,[6],70.1 µM (active)
same,outcome,[7],inactive
same,AC50,[8],77.3 µM (active)
same,outcome,[9],inactive
same,AC50,[10],54.7 µM (active)
same,outcome,[11],inactive
same,outcome,[12],inactive
same,AC50,[13],158 µM (active)
same,outcome,[14],inactive
same,AC50,[15],26 µM (active)
same,AC50,[16],80.9 µM (active)
same,outcome,[17],inactive
same,outcome,[18],inactive
same,AC50,[19],60.4 µM (active)
same,outcome,[20],inactive
COC(=O)c1ccccc1S(=O)(=O)NC(=O)Nc1nc(C)cc(C)n1,outcome,[1],inactive
same,outcome,[2],inactive
same,outcome,[3],inactive
same,outcome,[4],inactive
same,outcome,[5],inactive
same,outcome,[6],inactive
same,outcome,[7],inactive
same,outcome,[8],inactive
same,outcome,[9],inactive
same,outcome,[10],inactive
same,outcome,[11],inactive
same,outcome,[12],inactive
same,outcome,[13],inactive
same,outcome,[14],inactive
same,outcome,[15],inactive
same,outcome,[16],inactive
same,outcome,[17],inactive
same,outcome,[18],inactive
same,outcome,[19],inactive
same,outcome,[20],inactive
CCOC(=O)NC(=S)Nc1ccccc1NC(=S)NC(=O)OCC,outcome,[1],inactive
same,outcome,[2],inactive
same,outcome,[3],inactive
same,outcome,[4],inactive
same,outcome,[5],inactive
same,outcome,[6],inactive
same,outcome,[7],inactive
same,outcome,[8],inactive
same,outcome,[9],inactive
same,outcome,[10],inactive
same,outcome,[11],inactive
same,outcome,[12],inactive
same,AC50,[13],1.68 µM (active)
same,outcome,[14],inactive
same,outcome,[15],inactive
same,outcome,[16],inactive
same,outcome,[17],inactive
same,outcome,[18],inactive
same,outcome,[19],inactive
same,outcome,[20],inactive
O=[N+]([O-])c1cc(C(F)(F)F)c(Cl)c([N+](=O)[O-])c1Cl,outcome,[1],inactive
same,AC50,[2],5.08 µM (active)
same,outcome,[3],inactive
same,outcome,[4],inactive
same,outcome,[5],inactive
same,AC50,[6],5.43 µM (active)
same,outcome,[7],inactive
same,outcome,[8],inactive
same,outcome,[9],inactive
same,outcome,[10],inactive
same,outcome,[11],inactive
same,outcome,[12],inactive
same,outcome,[13],inactive
same,AC50,[14],5.81 µM (active)
same,AC50,[15],6.68 µM (active)
same,outcome,[16],inactive
same,outcome,[17],inactive
same,outcome,[18],inactive
same,AC50,[19],5.54 µM (active)
same,outcome,[20],inactive
[Cl-].[Cl-].[Cl-].[Yb+3],outcome,[1],inactive
same,outcome,[2],inactive
same,outcome,[3],inactive
same,outcome,[4],inactive
same,outcome,[5],inactive
same,outcome,[6],inactive
same,outcome,[7],inactive
same,outcome,[8],inactive
same,outcome,[9],inactive
same,outcome,[10],inactive
same,outcome,[11],inactive
same,outcome,[12],inactive
same,outcome,[13],inactive
same,outcome,[14],inactive
same,outcome,[15],inactive
same,outcome,[16],inactive
same,outcome,[17],inactive
same,outcome,[18],inactive
same,outcome,[19],inactive
same,outcome,[20],inactive
CCC[N+](=O)[O-],outcome,[1],inactive
same,outcome,[2],inactive
same,outcome,[3],inactive
same,outcome,[4],inactive
same,outcome,[5],inactive
same,outcome,[6],inactive
same,outcome,[7],inactive
same,outcome,[8],inactive
same,outcome,[9],inactive
same,outcome,[10],inactive
same,outcome,[11],inactive
same,outcome,[12],inactive
same,outcome,[13],inactive
same,outcome,[14],inactive
same,outcome,[15],inactive
same,outcome,[16],inactive
same,outcome,[17],inactive
same,outcome,[18],inactive
same,outcome,[19],inactive
same,outcome,[20],inactive
c1ccc2c(c1)CCCC2,outcome,[1],inactive
same,outcome,[2],inactive
same,outcome,[3],inactive
same,outcome,[4],inactive
same,outcome,[5],inactive
same,outcome,[6],inactive
same,outcome,[7],inactive
same,outcome,[8],inactive
same,outcome,[9],inactive
same,outcome,[10],inactive
same,outcome,[11],inactive
same,outcome,[12],inactive
same,outcome,[13],inactive
same,outcome,[14],inactive
same,outcome,[15],inactive
same,outcome,[16],inactive
same,outcome,[17],inactive
same,outcome,[18],inactive
same,outcome,[19],inactive
same,outcome,[20],inactive
